This note sets out measurements from PubChem BioAssay AID504753 (Sanford-Burnham Center for Chemical Genomics, 2011).

The structures appear in SMILES notation. In all, about 2,400 compounds went through this assay and about 820 (34%) were called active. A selection follows. Unmarked numbers belong to inactive results.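 The calls were made as follows: active = inhibition of at least 50% at 20 µM in any single replicate; inactive = the rest.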

The subject of the test is glucose-6-phosphate dehydrogenase-6-phosphogluconolactonase (PfGluPho), Plasmodium falciparum 3D7. Description: PfG6PD inhibitors, hit retest, confirmation, biochemical, fluorescence intensity, single concentration (AID 504753).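 Also: 0% = DMSO with substrate and 100% = DMSO lacking glucose-6-phosphate substrate.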 The note with it: recombinant PfGluPho, NADPH-diaphorase-resazurin fluorescence; at 20 µM; stronger effect = higher value.
As for `O=[N+]([O-])c1c(NCCO)cc(Sc2nc3ccccc3s2)c2nonc12`, the inhibition was 68.6% (active).

For `C#CCOCCOCCOCCNc1nc(N2CCN(C(=O)CCCCCCCCCCNC(=O)Cn3cc(CCCCCN)nn3)CC2)nc(N2CCN(C(=O)CCCCCCCCCCNC(=O)[C@H](CO)n3cc(CCCSC)nn3)CC2)n1`, the inhibition is -12.8%.

For `O=C(CN1CCN(c2ccc(O)cc2)CC1)Nc1ccc(-c2ccccc2)cc1`, the inhibition was 22.2%.

As to `Oc1ccc(N=Cc2c(O)ccc3ccccc23)cc1`, the inhibition is 2.98%.

With `Cc1c(-c2ccccc2)n[nH]c1C(=O)N=Nc1c(O)[nH]c2ccccc12`, the inhibition was 38.1%.

Turning to `CSc1n[nH]c(=S)n1N`, the inhibition is 19.9%.

`Cc1cc(Nc2ccc(Br)cc2)nc2ccccc12`: the inhibition is -14%.

In the case of `O=c1[nH]c2ccccc2n2c(-c3ccccc3)nnc12`, the inhibition was 102% (active).

With `CCOc1cccc(/C=N/N2C(=O)CSC2=S)c1O`, the inhibition was 10.3%.

Consider `CCc1c(C)sc(NC(=O)c2cccs2)c1C(N)=O`, for which the inhibition was 16.4%.

`O=C1C=CC(=O)N1c1ccc(N2CCCCC2)cc1`: the inhibition is 63.8% (active).

`N#Cc1ccccc1-n1c(N)c(C(=O)N2CCCC2)sc1=S`: the inhibition was 31%.

As for `Oc1c(CN2CCOCC2)ccc(CN2CCOCC2)c1O`, the inhibition is 31.4%.

`COc1ccc(C(=O)Nc2cc(C)c(NC(=O)c3ccccc3OC)cn2)cc1`: the inhibition is 15.4%.

Regarding `COCCNC(=S)Nc1cc(S(=O)(=O)N2CCOCC2)ccc1N1CCCCC1`, the inhibition is 44.5%.

Consider `CCc1c(C)[nH]c(=S)c(C#N)c1C`, for which the inhibition was 46%.

For `Cc1cccn2c(CN(C)C3CCCc4ccccc43)c(C(=O)N3CCOCC3)nc12` (centres undefined), the inhibition is 34.2%.

For the molecule `CN1c2ccc(C=O)c3c(C=O)ccc(c23)N(C)C1(C)C`, the inhibition was 20.6%.

Take `Cc1cc(N)n2nc(-c3ccc(C(C)(C)C)cc3)cc2n1`: the inhibition is 29.4%.

Turning to `COc1ccc(-n2c(C)cc(C(=O)CSc3nnc(-c4cccs4)o3)c2C)cc1`, the inhibition was 14.3%.

Turning to `O=C(CSc1cccc2cccnc12)N/N=C/c1cccnc1`, the inhibition was 15.1%.

In the case of `Cc1ccc(OCC(=O)Nc2ccccc2Sc2ccc(Cl)cc2)c([N+](=O)[O-])n1`, the inhibition is 40.8%.

For the molecule `COC(=O)CCCC1=CC2=CC(=O)C(C)(OC(=O)c3cccs3)C(=O)C2=CN1CC(C)C` (centres undefined), the inhibition was 2.11%.

As for `CCC(=C/c1sc2ccc3ccccc3c2[n+]1C)/C=C1\Sc2ccc3ccccc3c2N1C`, the inhibition is -4.66%.

Take `Nc1ccc2nc3c(=O)[nH]c(=S)[nH]c3nc2c1`: the inhibition is 23.1%.

Turning to `O=C(NC1=CC(=O)c2ccccc2C1=O)c1ccccc1`, the inhibition was 51.5% (active).

Consider `Nc1ccc2[nH]c(=S)sc2c1`, for which the inhibition was 35.6%.

Regarding `O=C(Nc1nc(-c2ccncc2)cs1)C1COc2ccccc2O1` (centres undefined), the inhibition was 52.1% (active).

As for `COc1ccc(Nc2cc(Sc3ccc(OC)cc3)ncn2)cc1`, the inhibition was 26.3%.

Turning to `Cn1sc(=O)c2cc(S(=O)(=O)NC3CC3)ccc21`, the inhibition is 40%.

As for `COc1cc(OC)c(C(=O)Nc2ccc(N(C)C)cc2)cc1OC`, the inhibition was 15.6%.

Regarding `Clc1ccc2c(c1)C1=C(C(c3ccncc3)O2)C(c2ccc(Br)cc2)n2ncnc2N1` (centres undefined), the inhibition was 42.4%.

`COCCNC(=O)Nc1ccc2nc(-c3ccco3)c(-c3ccco3)nc2c1`: the inhibition is 34.8%.

For the molecule `Nc1ccc(-c2nnc(-c3ccc(-c4ccccc4)cc3)o2)cc1`, the inhibition was 15.4%.

On to `COc1c(O)ccc2c1CN1CCc3cc4c(cc3C1C2)OCO4` (centres undefined), for which the inhibition is 71.4% (active).

For `NC(=O)c1c(Nc2nc3c(F)cccc3s2)sc2c1CCCC2`, the inhibition was 2.29%.

In the case of `CC(C)(C)NC(=O)COc1ccc(CNc2ccc3[nH]c(=O)[nH]c3c2)cc1`, the inhibition was 66.8% (active).

Consider `COc1ccc(CCn2c(NN=C3CCCC3)nc3c2c(=O)[nH]c(=O)n3C)cc1`, for which the inhibition is 61.9% (active).

With `COc1ccc(CC(=O)NCC(=O)N/N=C/c2cc(Br)ccc2OC)cc1`, the inhibition was 70.9% (active).

For `CCSc1nnc(NC(=O)c2ccc(C)cc2)s1`, the inhibition was 75.1% (active).

Consider `O=C(CN1CCN(c2ccc(O)cc2)CC1)Nc1cc(S(=O)(=O)N2CCOCC2)ccc1Cl`, for which the inhibition is 50% (active).

Regarding `O=C(CSc1nnc(SCc2ccc(Cl)cc2)s1)N/N=C/c1ccccc1Cl`, the inhibition was 30.5%.

Consider `CCc1cc(C(N)=O)c(NC(=O)c2ccc(OC)cc2)s1`, for which the inhibition was 16%.

With `S=C(NN=Cc1ccccn1)Nc1ccccn1`, the inhibition was 39.7%.

Consider `Cn1c(-c2ccco2)nc2cc3ccccc3cc21`, for which the inhibition is 22.1%.

Consider `O=C(Nc1ccc(S(=O)(=O)N2CCOCC2)cc1)c1ccc2ncsc2c1`, for which the inhibition was 12.6%.

On to `O=C(N/N=C\c1cccc(Br)c1)c1ccccc1-n1cccc1`, for which the inhibition is 32%.

Regarding `CCOc1ccc(-n2c(N)c(C(=O)NCC3CCCO3)sc2=S)cc1` (centres undefined), the inhibition is 24.8%.

Take `COc1cccc(NC(=O)NCc2ccc(F)cc2)c1`: the inhibition is -14.2%.

Regarding `O=C(COc1ccccc1)Nc1nonc1NC(=O)COc1ccccc1`, the inhibition was 19.8%.

In the case of `Cc1cc(Nc2ccc(Cl)cc2)nc(N2CCOCC2)n1`, the inhibition was 11.2%.

`Cc1ccc(-c2cn3cc(C)ccc3n2)cc1`: the inhibition is 40.7%.

For the molecule `CCOC(=O)c1sc(NC(=O)CSc2nc(C)cc(C(F)(F)F)n2)c(C#N)c1C`, the inhibition was 29.8%.

`COc1cc(C(=S)NCc2ccccc2)cc(Br)c1O`: the inhibition is 39.6%.

As to `C=CCc1ccccc1OCC(=O)N/N=C/c1ccccc1OCC`, the inhibition was 55.4% (active).

For `CCOc1ccccc1Nc1ccc2nonc2c1[N+](=O)[O-]`, the inhibition was 45.4%.

In the case of `Cc1ccc(-c2nc3ccc(Cl)cn3c2Cc2ccccc2)cc1`, the inhibition is 16%.

Take `S=c1[nH]nc(-c2cc(-c3ccsc3)n[nH]2)n1-c1ccccc1`: the inhibition was 12.6%.

On to `CCN1CCCC1CNC(=O)c1ccc2c(c1)NC(=O)/C(=C\c1ccccc1F)S2` (centres undefined), for which the inhibition was 110% (active).

Take `COc1cccc(C(=O)Nc2nnc(S(=O)(=O)N3CCCCC3)s2)c1`: the inhibition was 76.5% (active).

Turning to `COc1cc(C2CC(=O)N3CN(Cc4ccccc4)CSC3=C2C#N)ccc1OCc1ccccc1` (centres undefined), the inhibition is 15.1%.

Take `Cc1ccc(C(=O)/C=C/c2c(C)nn(-c3ccccc3)c2Cl)cc1`: the inhibition is -5.72%.

For the molecule `O=C1OC(Oc2ccc(Br)cc2)(c2ccccc2)c2ccccc21` (centres undefined), the inhibition was -21.5%.

Turning to `O=C(CCn1nnc2ccccc21)OCC(=O)c1ccc([N+](=O)[O-])cc1`, the inhibition is 12.8%.

Turning to `Cc1cccc(-n2c(N)c(C(=O)N3CCN(C)CC3)sc2=S)c1`, the inhibition is 45.5%.

On to `COc1cccc(C(=O)Nc2nnc(S(=O)(=O)N3CCOCC3)s2)c1`, for which the inhibition was 81% (active).

Take `COC(=O)CCc1sc(Nc2ccc(Br)cc2)nc1-c1ccc(OC)cc1`: the inhibition was -3.8%.

For `COCCN1C=C2C(=O)C(C)(OC(=O)C3CCCC3)C(=O)C=C2C=C1c1ccsc1` (centres undefined), the inhibition is 29.9%.

On to `Cc1ccnc(-n2sc3ccccc3c2=O)n1`, for which the inhibition was 54.5% (active).

In the case of `O=c1c2c(nc3cc(-c4cccc(Cl)c4)[nH]n13)CCCC2`, the inhibition is 41.6%.

For the molecule `O=C(Nc1ccc(OC(F)(F)F)cc1)c1ccc2c(c1)no[n+]2[O-]`, the inhibition is 10.5%.

Consider `CCOc1ccccc1/C=N/NC(=O)CNC(=O)COc1ccccc1`, for which the inhibition was 104% (active).

`CN1CCN(c2ccc(NC(=O)c3ccc4c(c3)OCCO4)cc2Cl)CC1`: the inhibition is 17.7%.

`COc1ccc(Cl)cc1-n1c(=S)sc2c(=O)n(-c3ccc(F)cc3)c(SCC(=O)O)nc21`: the inhibition is 34.5%.

`Cc1ccc2nc(-c3ccc(Br)cc3)cn2c1`: the inhibition is 40.1%.

Take `CCOC(=O)C1=C(c2ccc(OC)cc2)C(=O)c2ccccc2C1=O`: the inhibition is 82.8% (active).

`O=C(Nc1ccc(F)cc1)c1cc2c(s1)CCCC2`: the inhibition is 15.8%.

For the molecule `COc1cccc(C(=O)Nc2nnc(S(=O)(=O)N(C)c3ccccc3)s2)c1`, the inhibition is 73.6% (active).

As to `CC1=CC(C)(C)Nc2ccc(OC(=O)CN3C(=O)C4CCCCC4C3=O)cc21` (centres undefined), the inhibition was 12.7%.

As to `Oc1c(C=Nc2cccc3nsnc23)ccc2ccccc12`, the inhibition is 27.2%.

With `Cc1ccc2nc(-c3cccc(Br)c3)cc(C(=O)Nn3cnnc3)c2c1`, the inhibition was 27.5%.

In the case of `COc1ccc(OCc2nnc3n2N=C(c2ccccc2)C(CC(=O)O)S3)cc1` (centres undefined), the inhibition is 66.8% (active).

Take `COc1ccc(C(=O)Nc2ccccc2C(=O)N/N=C/c2ccc(O)c(OC)c2)cc1`: the inhibition was 26.4%.

Turning to `C=C1c2cccc(OC)c2O[C@H](C(=O)OCC)[C@@H]1CCCCCC`, the inhibition was -4.41%.

Regarding `Cc1ccc(NC(=O)Cn2sc3ccccc3c2=O)cc1`, the inhibition was 107% (active).

In the case of `COC(=O)c1sc(=S)n(-c2ccccc2)c1N`, the inhibition was 17%.

As for `O=C(/C=C/c1ccco1)Nc1ccc(Oc2ccccc2)cc1`, the inhibition is -1.92%.

With `OCCN1CCN(C(=S)c2ccc(-c3ccccc3)cc2)CC1`, the inhibition is 50.8% (active).

With `Cc1nc(N2CCOCC2)sc1C(=O)NN`, the inhibition was 27.4%.

As to `S=c1[nH]nc(-c2cc(-c3ccccc3)n[nH]2)n1/N=C/c1c2ccccc2cc2ccccc12`, the inhibition was -2.97%.

As to `COc1ccc(OCc2n[nH]c(=S)n2N)cc1`, the inhibition was 46.2%.

Regarding `CCN(CC)c1ccc2oc(=O)c(C)nc2c1`, the inhibition is 97.5% (active).

For the molecule `COc1ccc2c(c1)c(=Cc1ccc(N(C)C)cc1)c1cc(-c3ccccc3)[n+](C)n12`, the inhibition was 74% (active).

As for `c1ccc(-c2cn3c(n2)CCc2ccc4cccnc4c2-3)cc1`, the inhibition is 56.4% (active).

Consider `O=[N+]([O-])c1ccc(N2CCN(c3ccc(O)cc3)CC2)c(Cl)c1`, for which the inhibition was 8.94%.

Take `Cn1c(-c2sccc2OCc2cccc(C(F)(F)F)c2)n[nH]c1=S`: the inhibition was 52.9% (active).

Consider `O=C1/C(=C\c2ccc([N+](=O)[O-])cc2)CS(=O)(=O)C/C1=C/c1ccc([N+](=O)[O-])cc1`, for which the inhibition was 56.5% (active).

Take `O=C(Nc1nnc(S(=O)(=O)N2CCOCC2)s1)c1cccc(Br)c1`: the inhibition is 60.9% (active).

As for `COc1ccc(Cl)cc1NC(=O)CN(C)C(=O)CCCc1c[nH]c2ccccc12`, the inhibition is 27.2%.

For `O=C(Nc1nnc(S(=O)(=O)N2CCCCCC2)s1)c1cccc(Br)c1`, the inhibition is 55.3% (active).

As for `COc1ccc(-c2nn(-c3ccccc3)cc2/C=N/Nc2ccccn2)cc1OC`, the inhibition is 20.9%.

As for `O=[N+]([O-])c1ccc(C=Nc2ccc(Cl)cc2Cl)s1`, the inhibition is 4.17%.

For the molecule `Cc1ccc(/C=C/C(=O)Nc2ccc([N+](=O)[O-])c(NC(=O)/C=C/c3ccc(C)o3)c2)o1`, the inhibition is 65.5% (active).

With `Cn1c(CCC(=O)OCC(=O)NCc2ccccc2Cl)nc(=O)c2ccccc21`, the inhibition is 37.4%.

As for `Cc1nc([N+](=O)[O-])nn1C12CC3CC(CC(Br)(C3)C1)C2`, the inhibition was 26.5%.

On to `O=C(Nc1sc2c(c1C(=O)O)CCC2)c1ccccc1F`, for which the inhibition is 33.8%.

As for `Cc1cccc(C(=O)Nc2nnc(S(=O)(=O)N3CCCCCC3)s2)c1`, the inhibition was 52.1% (active).

`O=c1oc2ccccc2cc1-c1cn(-c2ccccc2)c(=S)[nH]1`: the inhibition is 18.8%.

Turning to `CC(C)(C)c1nnc(NC(=O)C2c3ccccc3Oc3ccccc32)s1`, the inhibition is 27.4%.
